# Measurements: PubChem BioAssay (NCATS)
# Records with an inconclusive call do not appear. Where a call stands in place of a potency, no number is given. Activity calls are given as the source filed them. The call rests on the fitted dose curve; in most records, active means well fitted curve in the direction sought with a large enough effect; inconclusive means small, poorly fitted or top-dose-only effect, or another doubt; inactive means no such curve, though single readings can be large; an effect the other way counts as inactive or inconclusive.
# How the values were obtained:
# [1] = qHTS of pediatric cancer cell lines to identify multiple opportunities for drug repurposing: Primary screen for NB-EBc1 cells (AID 1347095); further: potency means the concentration at half of the fitted maximal effect
# In short: (§1)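 Luminescence from CellTiter-Glo served as readout of metabolically active cells after 48 h compound exposure. Titrations: MIPE 11-point, from 0.78 nM; NPC 8-point, from 0.59 nM (final). Concentration-response curves came straight from the primary screen.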
# [2] = qHTS of pediatric cancer cell lines to identify multiple opportunities for drug repurposing: Primary screen for LAN-5 cells (AID 1347100); further: potency means the concentration at half of the fitted maximal effect
# In short: (§2)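 Viability after 48 h compound treatment at 37C, 500-1,000 cells/well, read as ATP luminescence with CellTiter-Glo. Primary screens used 11-point (MIPE, 0.78 nM-46 µM) or 8-point (NPC, 0.59 nM-46 µM) final concentrations; follow-up screens used 11-point dilutions.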
# [3] = qHTS of pediatric cancer cell lines to identify multiple opportunities for drug repurposing: Primary screen for control Hh wild type fibroblast cells (AID 1347106);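 further: series mostly up to about 46 µM; a drop in luminescence marks cytotoxicity and a rise apparent proliferation; nearly all actives have a fitted effect of over 55% in size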
# In short: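 Cells (500-1,000/well) in growth media were settled 5 h at 37 degrees C, then given compounds for 48 h. Viability was read as CellTiter-Glo luminescence. Primary runs used MIPE at 11 points (0.78 nM-46 µM) and NPC at 8 points (0.59 nM-46 µM); follow-ups used 11 points.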
# [4] = qHTS of pediatric cancer cell lines to identify multiple opportunities for drug repurposing: Primary screen for Rh30 cells (AID 1347107); further: series mostly up to about 46 µM; nearly all actives have a fitted effect of over 75% in size
# In short: as §2
# [5] = qHTS of pediatric cancer cell lines to identify multiple opportunities for drug repurposing: Primary screen for Rh41 cells (AID 1347108); further: nearly all actives have a fitted effect of over 70% in size; further: potency means the concentration at half of the fitted maximal effect
# In short: as §1
# [6] = qHTS of pediatric cancer cell lines to identify multiple opportunities for drug repurposing: Confirmatory screen for NB1643 cells (AID 1347109); further: nearly all actives have a fitted effect of over 45% in size; further: potency means the concentration at half of the fitted maximal effect
# In short: as §2
# [7] = qHTS of pediatric cancer cell lines to identify multiple opportunities for drug repurposing: Confirmatory screen for A673 cells (AID 1347110); further: nearly all actives have a fitted effect of over 65% in size; further: potency means the concentration at half of the fitted maximal effect
# In short: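 qHTS titration format: primary MIPE 0.78 nM-46 µM (11 pts), NPC 0.59 nM-46 µM; confirmation 11 pts. 48 h, CTG luminescence.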
# [8] = qHTS of pediatric cancer cell lines to identify multiple opportunities for drug repurposing: Confirmatory screen for SK-N-MC cells (AID 1347111);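 further: cells exposed to compound for 48 h before the readout; nearly all actives have a fitted effect of over 70% in size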; further: potency means the concentration at half of the fitted maximal effect
# In short: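 SK-N-MC cells at 500-1,000 cells/well in growth media were pre-incubated 5 h, then exposed to compounds at 11-point dilutions for 48 h at 37 degrees C, 5% CO2. Viability was read as CellTiter-Glo luminescence.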
# [9] = qHTS of pediatric cancer cell lines to identify multiple opportunities for drug repurposing: Confirmatory screen for LAN-5 cells (AID 1347113); further: nearly all actives have a fitted effect of over 65% in size; further: potency means the concentration at half of the fitted maximal effect
# In short: as §2
# [10] = qHTS of pediatric cancer cell lines to identify multiple opportunities for drug repurposing: Confirmatory screen for NB-EBc1 cells (AID 1347115); further: nearly all actives have a fitted effect of over 45% in size; further: potency means the concentration at half of the fitted maximal effect
# In short: as §2
# [11] = qHTS of pediatric cancer cell lines to identify multiple opportunities for drug repurposing: Primary screen for U-2 OS cells (AID 1347096); further: nearly all actives have a fitted effect of over 50% in size; further: potency means the concentration at half of the fitted maximal effect
# In short: as §2
# [12] = qHTS of pediatric cancer cell lines to identify multiple opportunities for drug repurposing: Primary screen for NB1643 cells (AID 1347099); further: nearly all actives have a fitted effect of over 50% in size; further: potency means the concentration at half of the fitted maximal effect
# In short: as §1
# [13] = qHTS of pediatric cancer cell lines to identify multiple opportunities for drug repurposing: Primary screen for MG 63 (6-TG R) cells (AID 1347105); further: nearly all actives have a fitted effect of over 50% in size; further: potency means the concentration at half of the fitted maximal effect
# In short: as §1
# [14] = qHTS of pediatric cancer cell lines to identify multiple opportunities for drug repurposing: Primary screen for Saos-2 cells (AID 1347097); further: nearly all actives have a fitted effect of over 40% in size; further: potency means the concentration at half of the fitted maximal effect
# In short: as §1
# [15] = qHTS of pediatric cancer cell lines to identify multiple opportunities for drug repurposing: Primary screen for SK-N-SH cells (AID 1347098); further: nearly all actives have a fitted effect of over 65% in size; further: potency means the concentration at half of the fitted maximal effect
# In short: (§3)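 Cells (500-1,000/well) rested 5 h, then received compounds for 48 h; metabolically active cells were measured by CellTiter-Glo luminescence. Final concentrations spanned up to 46 µM (MIPE, 11-point) or 0.59 nM-46 µM (NPC, 8-point) in primary screens, 11-point in follow-ups.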
# [16] = qHTS of pediatric cancer cell lines to identify multiple opportunities for drug repurposing: Primary screen for BT-12 cells (AID 1347101); further: nearly all actives have a fitted effect of over 25% in size; further: potency means the concentration at half of the fitted maximal effect
# In short: as §3
# [17] = qHTS of pediatric cancer cell lines to identify multiple opportunities for drug repurposing: Primary screen for Rh18 cells (AID 1347102); further: nearly all actives have a fitted effect of over 65% in size; further: potency means the concentration at half of the fitted maximal effect
# In short: as §2
# [18] = qHTS of pediatric cancer cell lines to identify multiple opportunities for drug repurposing: Primary screen for OHS-50 cells (AID 1347103); further: nearly all actives have a fitted effect of over 40% in size; further: potency means the concentration at half of the fitted maximal effect
# In short: as §3
# [19] = qHTS of pediatric cancer cell lines to identify multiple opportunities for drug repurposing: Primary screen for RD cells (AID 1347104); further: nearly all actives have a fitted effect of over 55% in size; further: potency means the concentration at half of the fitted maximal effect
# In short: as §1
# [20] = qHTS of pediatric cancer cell lines to identify multiple opportunities for drug repurposing: Confirmatory screen for DAOY cells (AID 1347114); further: nearly all actives have a fitted effect of over 65% in size; further: potency means the concentration at half of the fitted maximal effect
# In short: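 Viability measured as metabolically active cells via CellTiter-Glo luminescence following 48 hours of compound exposure, 11-point dilutions in confirmatory testing. 500-1,000 cells/well plated 5 hours before dosing; controls were DMSO and 2.3 µM bortezomib.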
SMILES,Potency [1],Potency [2],Potency [3],Potency [4],Potency [5],Potency [6],Potency [7],Potency [8],Potency [9],Potency [10],Potency [11],Potency [12],Potency [13],Potency [14],Potency [15],Potency [16],Potency [17],Potency [18],Potency [19],Potency [20]
COc1c(C)c2c(c(O)c1C/C=C(\C)CCC(=O)OCCN1CCOCC1)C(=O)OC2,0.188 µM (active),0.841 µM (active),inactive,inactive,inactive,1.31 µM (active),3.69 µM (active),1.65 µM (active),1.65 µM (active),0.827 µM (active),,,,,,,,,,
Oc1ccc(CCNCCCCCCNCCc2ccccc2)cc1O,inactive,,,inactive,,,,,,,inactive,inactive,inactive,,,,,,,
CCCCCCCCCCCCCC[N+](C)(C)C,21.1 µM (active),7.5 µM (active),,,,,,,,,,23.7 µM (active),26.6 µM (active),16.8 µM (active),15.4 µM (active),3.89 µM (active),4.22 µM (active),3.09 µM (active),11.9 µM (active),
Nc1ccc2cc3ccc(N)cc3nc2c1,4.73 µM (active),4.22 µM (active),,,,7.37 µM (active),7.37 µM (active),8.27 µM (active),8.27 µM (active),13.1 µM (active),,,,,7.7 µM (active),7.77 µM (active),,,21.1 µM (active),9.27 µM (active)
OC(CCCN1CCCCC1)(c1ccccc1)c1ccccc1,inactive,inactive,inactive,inactive,inactive,,,,,,,inactive,inactive,inactive,inactive,,,,inactive,
CC[C@@H]([C@H](C)O)n1ncn(-c2ccc(N3CCN(c4ccc(OC[C@@H]5CO[C@@](Cn6cncn6)(c6ccc(F)cc6F)C5)cc4)CC3)cc2)c1=O,21.1 µM (active),,inactive,inactive,,,,,,,,,,,inactive,,inactive,13.8 µM (active),,
CC(C)(c1ccc(O)cc1)c1ccc(O)cc1,inactive,inactive,inactive,inactive,,,,,,,inactive,inactive,,,,,inactive,,inactive,
CN(C)CCOC1=Cc2ccccc2Sc2ccc(Cl)cc21,inactive,inactive,inactive,inactive,inactive,,,,,,inactive,inactive,inactive,,,,inactive,24.6 µM (active),,
CC[C@@]1(O)C(=O)OCc2c1cc1n(c2=O)Cc2c-1nc1ccccc1c2/C=N/OC(C)(C)C,0.0211 µM (active),,,,0.944 µM (active),0.0414 µM (active),0.0117 µM (active),0.0052 µM (active),0.0147 µM (active),0.0052 µM (active),,,0.0266 µM (active),0.0596 µM (active),0.194 µM (active),0.246 µM (active),,0.0347 µM (active),0.668 µM (active),
O=C(OCC(O)CO)c1ccccc1Nc1ccnc2c(C(F)(F)F)cccc12 (stereo unspecified),inactive,inactive,inactive,inactive,inactive,,,,,,,inactive,,,,,inactive,,inactive,
CCCCCN(CCCOC)C(=O)C(CCC(=O)O)NC(=O)c1ccc(Cl)c(Cl)c1 (stereo unspecified),,inactive,inactive,inactive,inactive,,,,,,inactive,inactive,inactive,inactive,inactive,inactive,inactive,,inactive,
CCc1cc2cc(OC)c(OC)cc2c(Cc2ccccc2)n1,,,inactive,inactive,inactive,inactive,inactive,inactive,,inactive,inactive,inactive,inactive,inactive,,inactive,inactive,21.9 µM (active),inactive,inactive
O=C(O)[C@H](O)[C@@H](O)[C@H](O[C@@H]1O[C@H](CO)[C@H](O)[C@H](O)[C@H]1O)[C@H](O)CO,,inactive,inactive,inactive,inactive,,,,,,inactive,inactive,inactive,inactive,,inactive,inactive,inactive,inactive,
CN(C)CCN(Cc1ccsc1)c1ccccn1,,0.001 µM (active),,inactive,inactive,inactive,inactive,,inactive,inactive,inactive,inactive,inactive,inactive,inactive,inactive,inactive,inactive,inactive,inactive
CCCCCCn1c(=O)c2c(ncn2C)n(C)c1=O,,inactive,inactive,inactive,inactive,,,,,,inactive,inactive,,inactive,inactive,inactive,inactive,,inactive,
C/C(=N\O)[C@@H](C)NCC(C)(C)CN[C@H](C)/C(C)=N/O,,inactive,inactive,inactive,inactive,,,,,,inactive,inactive,inactive,inactive,inactive,inactive,,,inactive,
CC(=O)O[C@@H]1CC2C3CCc4cc(OC(=O)c5ccccc5)ccc4C3CCC2(C)[C@H]1OC(C)=O (stereo partly specified),,inactive,,,inactive,,,,,,inactive,inactive,inactive,inactive,inactive,inactive,inactive,,inactive,
OC1(c2ccc(Cl)c(C(F)(F)F)c2)CCN(CCCC(c2ccc(F)cc2)c2ccc(F)cc2)CC1,,,,,16.8 µM (active),,,,,,21.1 µM (active),,13.3 µM (active),11.9 µM (active),24.4 µM (active),21.9 µM (active),23.7 µM (active),3.89 µM (active),21.1 µM (active),
CCC(C(=O)OCCN1CCOC(c2ccccc2)C1C)c1ccccc1 (stereo unspecified),,inactive,inactive,inactive,,,,,,,inactive,inactive,inactive,inactive,,,inactive,,inactive,
CCCc1ccc(OCC(=O)N2CCN(C(=O)COc3ccc(CCC)cc3OC)CC2)c(OC)c1,,,inactive,,inactive,,,,,,inactive,inactive,inactive,inactive,inactive,,inactive,inactive,inactive,
COc1cc2c(cc1OC)CN(C(=O)[C@H](C)N[C@@H](CCc1ccccc1)C(=O)O)[C@H](C(=O)O)C2,,,,inactive,inactive,,,,,,inactive,inactive,inactive,inactive,inactive,inactive,inactive,,inactive,
CC(=O)Nc1c(I)c(NC(C)=O)c(I)c(C(=O)O)c1I,,inactive,inactive,inactive,inactive,,,,,,inactive,inactive,inactive,inactive,inactive,inactive,inactive,inactive,inactive,
